Screening data from PubChem.
Sampled rows, rich in hits. Any-hit rate of the full collection: about 19%.
DT40 TDP1 no CPT: qHTS for Inhibitors of human tyrosyl-DNA phosphodiesterase 1 (TDP1): qHTS in cells in absence of CPT; DT40 Tdp1-/- hTDP1 cells, no CPT, ATP luminescence, 48 h; Potency, µM (top dose mostly 46.2 µM), for inactives: top-dose activity change, negative = growth inhibition, actives largely listed as inhibitors; 420,000 tested, 15% active; AID 686978, 2013; further: potency means the concentration at half of the fitted maximal effect; nearly all actives have a fitted effect of over 55% in size
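Growth kinetics read by CellTiter-Glo luminescence after ≥48 hr at 37 °C. Cells: DT40 Tdp1-/- stably carrying human TDP1, 400 per well, compound exposure in the absence of CPT (DMSO vehicle).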
TDP1 cell CPT: DT40-hTDP1 cell growth loss with CPT | chicken DT40 Tdp1-/-;hTDP1 cells + 20 nM CPT, ATP luminescence, 48 h | Potency, µM (doses to about 46.2 µM), for the others: at the top dose activity change, negative = growth inhibition, hits mostly inhibitors | 420,000 tested, 12% active | AID 686979; further: potency means the concentration at half of the fitted maximal effect; nearly all actives have a fitted effect of over 55% in size
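Cell growth measured by CellTiter-Glo luminescence after a minimum 48 h, 37 C compound exposure with 20 nM CPT in Tdp1-knockout DT40 cells stably expressing hTDP1, seeded 400/well; qHTS titration format.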
ELG1 repair inh: blocks ELG1-dependent DNA repair in HEK293T cells; AID 504467; 330,000 tested, 2.3% active; Potency, µM (top dose mostly 46.1 µM), for inactives: at the highest dose activity change, negative = inhibition, usual class: inhibitors; HEK293T ELG1-luciferase reporter, luminescence, 16 h; DNA damage induced by 5-fluorouridine; further: potency means the concentration at half of the fitted maximal effect; nearly all actives have a fitted effect of over 55% in size
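Overnight (16 hr) co-exposure of 2,000 cells/well to 5-fluorouridine and compound at 37 °C preceded detection. Luciferase was quantified via ONE-Glo luminescence; loss of signal denotes inhibition.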
HT1080 IDH1KD tx: HT-1080 IDH1 knockdown cell toxicity (counter line) | HT-1080 IDH1 knockdown viability, ATP luminescence, 48 h | Potency, µM (titrated, usually from 46.1 µM), for the others: top-dose activity, negative = toxicity, hits mostly cytotoxic | 360,000 tested, 2% active;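 further: potency means the concentration at half of the fitted maximal effect; 0% = DMSO wells and -100% = cell-free medium wells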
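Luminescent ATP read-out (CellTiter-Glo, 10 min at room temperature) after 48 h compound exposure at 37 °C gave viability of IDH1-knockdown HT-1080 cells. Activity was normalised to DMSO and cell-free wells, then fitted as concentration-response curves.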
HT1080NT lethal: kills 2HG-producing HT-1080-NT fibrosarcoma cells; HT-1080-NT fibrosarcoma viability, CellTiter-Glo ATP luminescence, 48 h; Potency, µM (doses to about 46.1 µM), for inactives: at the highest dose activity, negative = less viability, most hits filed as cytotoxic; 360,000 tested, 1.6% active; AID 686970;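 further: NT is the 2HG producing partner of a matched IDH1 knockdown line; potency means the concentration at half of the fitted maximal effect; 0% = DMSO-treated cells and -100% = media-only wells without cells; nearly all actives have a fitted effect of over 55% in size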
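Luminescent CellTiter-Glo readout after 48 hours of compound exposure at 37 degrees C defined viability of HT-1080-NT cells. Activity was normalized to DMSO wells and cell-free media wells; concentration-response curves were fitted and assigned curve classes.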
IL1B secr inh: inflammasome signaling inhibition, IL-1 beta readout; activity change, % at 57.5 µM; THP-1 LPS/ATP IL-1B secretion, AlphaLISA, 16 h; stronger effect = lower value; 360,000 tested, 4.7% active; AID 743279; in the data active means activity change below about -50%; inconclusive means mostly about -30% to -49%
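Secreted IL-1B measured by AlphaLISA bead assay after 16 h compound exposure of THP-1 cells; compounds (final up to 57.5 uM) added 1 h before LPS (250 ng/mL) and ATP (1.25 mM) stimulation; lower signal means less secretion.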
Active calls of the source: *; [ ] = dose if it differs, or a comment. Unless noted, the call rests on the fitted dose curve; in most records, active means well fitted curve in the direction sought with a large enough effect; inconclusive means small, poorly fitted or top-dose-only effect, or another doubt; inactive means no such curve, though single readings can be large; an effect the other way counts as inactive or inconclusive. Unless noted, on the % scale 0 is the no-effect control and ±100 the full control effect.

Screening Cc1cc(N2CCCCC2)nc2ccc(NC(=O)c3cccc(F)c3)cc12 returned DT40 TDP1 no CPT 7.3µM* and TDP1 cell CPT 7.3µM*.
CC(C)NC(=O)C1(C)CN(S(C)(=O)=O)CC(=O)N1CCOc1ccccc1 (stereo unspecified) was read as DT40 TDP1 no CPT 9%, TDP1 cell CPT 15%, HT1080 IDH1KD tx 10%, HT1080NT lethal -3% and IL1B secr inh -11.
Screening CC(C)(C)OC(=O)N1CCC(c2c(C(=O)N3CCC(c4ccccc4)C3)cnn2-c2ccc(Cl)cc2)CC1 (stereo unspecified) returned DT40 TDP1 no CPT 16µM* and TDP1 cell CPT 13µM*.
COc1ccc(NCc2cccn2-c2nnc(N3CCC(C)CC3)s2)c(OC)c1 was read as DT40 TDP1 no CPT 16µM* and TDP1 cell CPT inconclusive.
Screening O=C(O)CN1C(=O)/C(=C\c2cn(CC(=O)N3CCOCC3)c3ccccc23)SC1=S returned DT40 TDP1 no CPT -22%, TDP1 cell CPT -4%, ELG1 repair inh 10%, HT1080 IDH1KD tx -1%, HT1080NT lethal 0% and IL1B secr inh 15.
CCN(CC(=O)NCc1ccc(Cl)cc1)C(=O)CSc1cc(C)ccc1C was read as DT40 TDP1 no CPT inconclusive, TDP1 cell CPT inconclusive, ELG1 repair inh -4%, HT1080 IDH1KD tx -1%, HT1080NT lethal -14% and IL1B secr inh -58*.
For CCN(CC)c1ccc(S(=O)(=O)N2CCCCC2)cc1NC(=O)C1CCC1 the results were DT40 TDP1 no CPT inconclusive, TDP1 cell CPT 18µM*, ELG1 repair inh -1%, HT1080 IDH1KD tx 1%, HT1080NT lethal 0% and IL1B secr inh -18.
For Cc1cccn2c(=O)c(/C=C(\C#N)C(=O)NCc3ccco3)c(N3CCCCC3)nc12 the results were DT40 TDP1 no CPT inconclusive, TDP1 cell CPT inconclusive, ELG1 repair inh 18µM*, HT1080 IDH1KD tx 1%, HT1080NT lethal 7% and IL1B secr inh -13.
CCOc1ccc(CCNC(=O)COC(=O)c2cccc(S(=O)(=O)N3CCCC3)c2)cc1OCC was read as DT40 TDP1 no CPT -5%, TDP1 cell CPT -8%, ELG1 repair inh -22%, HT1080 IDH1KD tx 1%, HT1080NT lethal 2% and IL1B secr inh -1.
CCN(CC)CCCNC(=O)c1ccc2c(Cl)c3c(nc2c1)CCCC3 was read as DT40 TDP1 no CPT 16µM*, TDP1 cell CPT 26µM*, ELG1 repair inh 0%, HT1080 IDH1KD tx 29µM* and HT1080NT lethal 23µM*.
`S=C1NCN(C2CCCCC2)CN1c1ccccc1` gave DT40 TDP1 no CPT -8%, TDP1 cell CPT -23%, ELG1 repair inh -4%, HT1080 IDH1KD tx 1%, HT1080NT lethal -3% and IL1B secr inh 0.
Screening COc1cccc(C(=O)N(C)CC2CCN(CCc3cccc(C(F)(F)F)c3)CC2)c1 returned DT40 TDP1 no CPT inconclusive, TDP1 cell CPT inconclusive, ELG1 repair inh -18%, HT1080 IDH1KD tx 0%, HT1080NT lethal 7% and IL1B secr inh -10.
Cc1cccc2c1-c1sc(C(=O)Nc3cccnc3)cc1CO2 was read as DT40 TDP1 no CPT -17%, TDP1 cell CPT inconclusive, ELG1 repair inh -13%, HT1080 IDH1KD tx inconclusive, HT1080NT lethal inconclusive and IL1B secr inh 167.
COc1cccc(C(=O)CC2c3c(c(Br)c4c(c3OC)OCO4)CCN2C)c1 (stereo unspecified) was read as DT40 TDP1 no CPT 1%[9.04 µM] and TDP1 cell CPT 11%[9.04 µM].
For Cc1cc(C)cc(-n2c(C)cc(/C=N/NC(=O)c3cccc([N+](=O)[O-])c3C)c2C)c1 the results were DT40 TDP1 no CPT 26µM*, TDP1 cell CPT inconclusive, ELG1 repair inh inconclusive, HT1080 IDH1KD tx inconclusive, HT1080NT lethal inconclusive and IL1B secr inh -9.
`O=C(Nc1cccnc1)c1ccc(CN2CCc3ccccc3C2)cc1` gave DT40 TDP1 no CPT 16µM*, TDP1 cell CPT inconclusive, ELG1 repair inh 8.2µM*, HT1080 IDH1KD tx -19%, HT1080NT lethal 1% and IL1B secr inh 0.
COc1ccc(CN2C(=O)CN(C3CCCCCC3)C(=O)C2c2ccc(F)cc2)cc1 (stereo unspecified) was read as DT40 TDP1 no CPT inconclusive, TDP1 cell CPT inconclusive, ELG1 repair inh -4%, HT1080 IDH1KD tx 4%, HT1080NT lethal 12% and IL1B secr inh -14.
`COC(=O)c1nn(-c2ccccc2)c(Cl)c1/C=N/O` gave DT40 TDP1 no CPT -6%, TDP1 cell CPT 1%, ELG1 repair inh -16%, HT1080 IDH1KD tx -2%, HT1080NT lethal -5% and IL1B secr inh 29.
Cc1cc(C(=O)COC(=O)Cc2n[nH]c(=O)c3ccccc23)c(C)n1CC(F)(F)F was read as DT40 TDP1 no CPT -25%, TDP1 cell CPT -23%, ELG1 repair inh 3%, HT1080 IDH1KD tx -2%, HT1080NT lethal 4% and IL1B secr inh 14.
For Oc1ccc(N=Nc2ccccc2)o1 the results were DT40 TDP1 no CPT 13µM*, TDP1 cell CPT 5.8µM*, ELG1 repair inh 17%, HT1080 IDH1KD tx 23µM*, HT1080NT lethal 16µM* and IL1B secr inh -90*.
For CCOc1ccc(C2CC(=O)NC2=O)cc1 (stereo unspecified) the results were DT40 TDP1 no CPT -8%, TDP1 cell CPT 6%, ELG1 repair inh 14%, HT1080 IDH1KD tx 6%, HT1080NT lethal 8% and IL1B secr inh 4.
`Cc1cc(Nc2ccccc2C(=O)O)n(-c2ccc([N+](=O)[O-])cc2)n1` gave DT40 TDP1 no CPT -24%, TDP1 cell CPT -13%, ELG1 repair inh -21%, HT1080 IDH1KD tx 11%, HT1080NT lethal 30% and IL1B secr inh 53.
Screening Cc1ccccc1-c1nn(-c2ccc(F)cc2F)cc1CNCCN(C)C returned DT40 TDP1 no CPT -25%, TDP1 cell CPT -13%, ELG1 repair inh 10%, HT1080 IDH1KD tx -21%, HT1080NT lethal -4% and IL1B secr inh inconclusive.
COc1ccc(C(=O)Nc2ccc(C)cc2C(=O)c2ccccc2)cc1 was read as DT40 TDP1 no CPT -21%, TDP1 cell CPT -9%, ELG1 repair inh inconclusive, HT1080 IDH1KD tx -1%, HT1080NT lethal -1% and IL1B secr inh -73*.
`CCOC(=O)c1ccc(N2C(=O)Cc3ccccc3C2=O)cc1` gave DT40 TDP1 no CPT inconclusive, TDP1 cell CPT inconclusive, ELG1 repair inh 0%, HT1080 IDH1KD tx 9%, HT1080NT lethal 17% and IL1B secr inh -11.
`Cn1c(C(=O)NCCN2CCCCCC2)cc2c(=O)n(C)c3ccccc3c21` gave DT40 TDP1 no CPT inconclusive, TDP1 cell CPT inconclusive, ELG1 repair inh 14%, HT1080 IDH1KD tx -1%, HT1080NT lethal 0% and IL1B secr inh -30.
For Cc1cccc(NC(=O)c2ccc(S(=O)(=O)N3CCCCCC3)cc2)n1 the results were DT40 TDP1 no CPT 13µM*, TDP1 cell CPT -4%, ELG1 repair inh inconclusive, HT1080 IDH1KD tx -5%, HT1080NT lethal -18% and IL1B secr inh -70*.
